Results: PubChem BioAssay AID1259309 (ICCB-Longwood Screening Facility, Harvard Medical School, 2017)
Where “and” joins values, the source holds several entries; their conditions need not be identical. Equal values may be shown once. Screen size: about 330,000 compounds; about 1,800 (0.55%) were called active. This is one part of a sample in which actives are shown more often than they occur. Unmarked numbers belong to inactive results. No stated cut-off is given here; in the data, active means growth inhibition above about 68%; inactive means the rest.

Assay: growth inhibition of ugtP-null S. aureus, primary screen, RN4220 ugtP deletion, OD600 (AID 1259309);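 further: plate controls were untreated wells for no effect and antibiotic for full effect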
Conditions: 16 h, active compounds read high

Row | Compound | growth inhibition
1 | CCCCCN1CC(O)=C(c2ccccc2)C1=N | 2.59%
2 | CCOC1OC(C(=O)N2CCOCC2)=CC(c2ccc3c(c2)OCO3)C1CCCO (stereo not drawn) | 2.32%
3 | COc1ccc(-c2cnnc(NN=Cc3ccc(OC)c(OC)c3)n2)cc1 | -0.988%
4 | CC(C)(C)c1cc(C(=O)NN=Cc2ccccn2)n[nH]1 | 4.75%
5 | OCCC1CC(O)C(O)[C@]2(OCCCc3ccccc32)O1 (stereo partly drawn) | 4.16% and 2.75%
6 | O=C(Nc1nnc(-c2ccccc2)o1)c1cc(-c2cccs2)nc2ccccc12 | 96.3% (active)
7 | COc1ccc(CN(Cc2ccc(OC)cc2)C(=O)c2cccs2)cc1 | 43.4%
8 | O=C(NN=Cc1ccncc1)c1cccc(NC(=O)c2ccc(Cl)cc2)c1 | -6.73%
9 | CCN(CC)CCCSc1nc2ccccc2s1 | 5.71%
10 | COc1ccc2nc(N=C(N)NC(=O)N3c4ccccc4Sc4ccccc43)nc(C)c2c1 | -21.3%
11 | Cc1ccccc1NC(=O)CSC(=O)c1ccccc1 | 5.32%
12 | c1ccc(C2C3CN(Cc4cccnc4)C(c4ccccc4)C34CC2(c2ccccc2)C4)cc1 (stereo not drawn) | 0.638%
13 | CCOC1OC(C(N)=O)=CC(c2csc3ccccc23)C1CCCO (stereo not drawn) | -0.922%
14 | O=C(/C=C/c1ccc([N+](=O)[O-])o1)NNC(=O)c1ccc(F)cc1 | 98.7% (active)
15 | N#CC(=NNc1cc(Cl)cc(Cl)c1)c1nnc2n1CCCCC2 | -12%
16 | N#CC(=NNc1ccc(Cl)cc1)C(=N)N1CCCCC1 | -11.7%
17 | COc1ccccc1NC(=O)c1ccc2nc(N3C(=O)CCC3=O)sc2c1 | -9.64%
18 | O=C(NC(=S)NC1CCCCC1)c1ccc(Cl)cc1 | 82.7%
19 | N=C1C(c2nc3ccccc3s2)=C(O)CN1NC(=O)c1ccc([N+](=O)[O-])cc1 | -0.97%
20 | Cc1nc2cc(NC(=O)CSc3nc4c(C)cccc4cc3C#N)ccc2s1 | 96.5% (active)
21 | COC(=O)c1cc(OC)ccc1-c1ccc(OC)cc1 | 24.4%
22 | CC(C)CCn1c(=O)c(C(=O)NN=Cc2cccc(F)c2)c(O)c2ccccc21 | 99% (active)
23 | NC(=O)C1CCN(C(=O)COc2cccc3cccnc23)CC1 | -13.3%
24 | CCc1ccc(NC(=O)c2ccc(Cn3cc([N+](=O)[O-])cn3)cc2)cc1 | 5.62%
25 | O=C(O)CC1(CC(=O)Nc2cccc(C(F)(F)F)c2)CCCC1 | -0.923%

Row | Compound | growth inhibition
26 | Cc1ccccc1N/C(SCc1ccc(Cl)cc1)=C(/C#N)C(N)=O | 84.4% (active)
27 | COc1cccc(C=NNC(=O)c2cc(-c3cccn3C)n[nH]2)c1 | -20.1%
28 | CC1(C)SC2C(NC(=O)COc3ccccc3)C(=O)N2C1C(=O)O (stereo not drawn) | 101% (active)
29 | COc1ccc2c(c1)SC(C)CC2=O (stereo not drawn) | -4.08%
30 | CCCc1ccc(OCC(=O)NNC(=S)NC(=O)c2ccco2)cc1 | 96% (active)
31 | COc1ccc(CCNC(=O)C(Sc2ccccn2)c2ccccc2)cc1OC (stereo not drawn) | 9.85%
32 | O=c1c2ccccc2nc(-c2ccco2)n1-c1ccc(Br)cn1 | 11.8%
33 | COc1ccc(C=NNC(=O)c2cc[n+]([O-])cc2)cc1 | 2.45%
34 | O=C1C(=O)N(CC2COc3ccccc3O2)c2ccccc21 (stereo not drawn) | -2.06%
35 | CCn1c2c(c3ccc(OC)cc31)CCCC2=O | 95.9% (active)
36 | Cc1cccc(NC(=S)NN=C(c2ccccc2)C(C)C)c1 | 36.3%
37 | CCC(=NOC(=O)c1cccc(C)c1)C(=O)c1cccs1 | -0.652%
38 | CON=CCC(=O)c1cnc(-c2ccc(Cl)cc2)s1 | 87.5% (active)
39 | CC(=NNC(=O)c1ccco1)c1ccc(NC(=O)C(F)(F)F)cc1 | 0.661%
40 | Cc1ccc(OCC(=O)NCCCNC(=O)c2ccco2)cc1C | -2.8%
41 | CSCc1cc(N(C)C)nc(SCc2ccc(Cl)cc2Cl)n1 | 63.4%
42 | CC(C)=CCc1c(O)c(CC=C(C)C)c2occ(-c3ccc(O)cc3)c(=O)c2c1O | 98.5% (active)
43 | CCOc1cc(C=NNC(=O)C(O)(c2ccccc2)c2ccccc2)ccc1OC(=O)c1ccco1 | 0.814%
44 | CC(=O)c1ccc(NC(=S)NC(=O)CC(C)C)cc1 | 29.6%
45 | O=C(Cc1ccccc1)NNC1CC(=O)N(c2ccc(Br)cc2)C1=O (stereo not drawn) | -0.3%
46 | C#CCNC(=O)C1=CC(c2csc3ccccc23)CC(OCCCCO)O1 (stereo not drawn) | -11.2%
47 | O=C(/C=C/c1ccco1)NC(=S)N1CCCCC1 | 7.55%
48 | COc1ccc(C=NNC(=O)COc2ccc(C(C)(C)C)cc2)cc1Cn1nc(C)cc1C | 0.349%
49 | CCOC1OC(C(=O)N2CCN(Cc3ccc4c(c3)OCO4)CC2)=CC(c2cn(C(C)=O)c3ccccc23)C1CCCO (stereo not drawn) | -12.6% and 8.11%
50 | Cc1ccnc2nc(C(=O)Nc3nnc(-c4ccccc4)o3)nn12 | 12.9%

Row | Compound | growth inhibition
51 | NC(=O)N1CCCC1C(=O)Nc1ccc(Cl)c(Cl)c1 (stereo not drawn) | 3.8%
52 | COc1cc(C(c2c(O)c3ccccc3oc2=O)c2c(C)n(C)n(-c3ccccc3)c2=O)ccc1O (stereo not drawn) | 82.9% (active)
53 | COc1ccc(CNC(=O)CCN2C(=O)c3ccccc3C2=O)cc1 | 0.235%
54 | COCCN=C1NC(c2cccc(C(F)(F)F)c2)C(C(=O)OC)=C(C)N1Cc1ccccc1 (stereo not drawn) | -23%
55 | COC(=O)C1=C(c2ccc(S(C)(=O)=O)cc2)CC2CCC1N2C(=O)N1CCCC1 (stereo not drawn) | 2.31%
56 | COc1ccccc1NC(=O)CC(C)=NNC(=O)c1ccccn1 | 3.4%
57 | C=CCn1c(N=Cc2ccc(OC)cc2)nc2ccccc21 | 7.61%
58 | COc1ccccc1CN(C)C(=O)c1cc2ccccc2o1 | 9.31%
59 | CC(=NN=C1SC(CC(=O)O)C(=O)N1c1ccccc1)c1ccc(C)cc1 (stereo not drawn) | 7.85%
60 | CCOC(=O)NN=Cc1ccc(C)o1 | 3.13%
61 | CC(=NNC(=O)c1c(C)nc2ccccn12)c1ccccc1F | 6.04%
62 | COc1ccc(C2=NN(c3nc4ccccc4s3)C(=O)C2)cc1 | 99% (active)
63 | O=C(Nc1ncc([N+](=O)[O-])s1)C1COc2ccccc2O1 (stereo not drawn) | 90.5% (active)
64 | CC[C@@]12C(=O)N(c3cccc(F)c3)C(=O)N1C(c1ccc(Br)cc1)C1C(=O)N(C(C)(C)C)C(=O)C12 (stereo partly drawn) | -3.27%
65 | Cc1ccc(O)c(-c2cc(C(=O)NCc3ccccc3)[nH]n2)c1 | 7.53%
66 | O=C(Nc1nnc(-c2ccco2)o1)c1ccc(S(=O)(=O)N2CCOCC2)cc1 | 11.9%
67 | O=C(CCC(=O)Nc1ccc(F)cc1)NN=Cc1ccccc1 | -1.26%
68 | COc1ccc(C(=O)Nc2cccc(/C=C(/CCC(=O)O)c3nc4ccccc4s3)c2)cc1 | -2.4%
69 | Cc1ccsc1C(=O)OCC(=O)c1cc(C)n(CC2CCCO2)c1C (stereo not drawn) | 0.578%
70 | C/[N+]([O-])=C\c1ccc([N+](=O)[O-])o1 | 96.9% (active)
71 | COc1cc(CCCN2C(=O)C(=O)NCC2CC2CCCCC2)cc(OC)c1OC (stereo not drawn) | 2.58%
72 | C/C(C=NNc1nc(C)cc(=O)[nH]1)=C\c1ccccc1 | -4.37%
73 | N#C/C(=C(/O)Cc1cccc2ccccc12)c1nc2ccccc2s1 | 88% (active)
74 | CCN1C(=O)C2C(C1=O)C(c1ccccc1)N1C(=O)c3ccccc3NC(=O)C21 (stereo not drawn) | -13.8%
75 | CCOC(=O)N=C(NC(=O)Nc1ccc(C(=O)OCC)cc1)OC | 0.614%

Row | Compound | growth inhibition
76 | Oc1ccccc1C1=NN(c2ccccc2)C(c2ccccc2)C1 (stereo not drawn) | 99.6% (active)
77 | CCc1ccc2c(c1)C1(NN=C(c3ccccc3)S1)C(=O)N2 (stereo not drawn) | 95.8% (active)
78 | COc1ccc(NS(=O)(=O)c2ccc(NC(=S)NC(=O)CC(C)C)cc2)cc1 | 88% (active)
79 | CCCCCCCCn1c2c(c(=N)c3c1CCC3)CCCC2 | 100% (active)
80 | CCc1ccc2c(c1)C(=O)C[C@]1(CCCC(C)C1)O2 (stereo partly drawn) | 5.31%
81 | O=C(C(=NO)n1cncn1)c1ccc(Cl)cc1Cl | 18.1%
82 | Cc1cc(C)nc(N=C(N)Nc2ccc(SC(F)F)cc2)n1 | 20%
83 | NC(=O)C(=O)NN=Cc1cccc(C(F)(F)F)c1 | 6.69%
84 | CN1CCN(C(=O)COc2ccc(C(C)(C)C)cc2Br)CC1 | -4.55%
85 | CCC(=O)Nc1cccc(C2=NOC3(C2)CC(C(N)=O)N(C(=O)COc2ccc(Cl)cc2)C3)c1 (stereo not drawn) | 3.89%
86 | CCCn1c(=O)c(C(=O)NN=Cc2ccc(F)cc2)c(O)c2ccccc21 | 101% (active)
87 | C#CCOCCOCCOCCNc1nc(N2CCN(C(=O)C(CCCCN)n3cc(CCCC)nn3)CC2)nc(N2CCN(C(=O)C(C(C)CC)n3cc(CCCN=C(N)N)nn3)CC2)n1 (stereo not drawn) | 11.2%
88 | Cc1nn(-c2ccccc2)c(Cl)c1C=NO | -0.481%
89 | CCCc1cc(-c2nc(-c3ccc(C)cc3)cs2)ccn1 | 16.9%
90 | ON=Cc1ccc(OCc2ccccc2)c(Br)c1 | 1.91%
91 | Cc1ccccc1NC(=S)NC(=O)Cc1ccc(Cl)cc1 | 67%
92 | OCCNc1nc(Nc2ccc(Cl)c(Cl)c2)nc2ccccc12 | -40.3%
93 | O=S1(=O)C[C@@H]2N=C(NN=Cc3ccccc3)S[C@@H]2C1 | -0.808%
94 | C#CCOCCOCCOCCNc1nc(N2CCN(C(=O)C(CCCCN)n3cc(C(N)CC(C)C)nn3)CC2)nc(N2CCN(C(=O)C(CCCCN)n3cc(C(N)CC(C)C)nn3)CC2)n1 (stereo not drawn) | 0.321%
95 | O=C(CSc1nc2ccccc2n1Cc1ccc(Cl)cc1)NN=Cc1ccccc1C(=O)O | 0.317%
96 | COc1cc(OC)c(S(=O)(=O)Nc2ccccc2C(=O)O)cc1S(=O)(=O)Nc1ccccc1C(=O)O | 7.58%
97 | Cn1c2ccccc2c2nnc(NN=Cc3ccc(O)cc3)nc21 | 3.8%
98 | COc1ccc(CC2CN3C(=NCC3C)N2CCNC(=O)CCC2CCCCC2)cc1 (stereo not drawn) | -6.07% and 2.3%
